According to PubChem BioAssay (NCI):
About 83,000 compounds went through this panel and 20% of them were active in at least one assay; those are over-represented in the sample as a whole.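 Note: values are percent growth. 100 is the growth of untreated cells, values between 100 and 0 indicate rising inhibition; between -100 and 0 indicates cell death.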

Experiments:
Test in all cases: NCI-60 one-dose screen, 48 h (100 = growth as untreated, 0 = no growth, -100 = all killed)
Conditions in all cases: 10 µM unless noted; active means growth percent below 10; inactive means the rest
T-47D breast = system: T-47D breast
MDA-MB-435 melanoma = system: MDA-MB-435 melanoma
SW-620 colon = system: SW-620 colon
MCF7 breast = system: MCF7 breast
HCT-116 colon = system: HCT-116 colon
HCC-2998 colon = system: HCC-2998 colon
KM12 colon = system: KM12 colon

Measured: growth

Cc1cc(C(=O)c2ccccc2)cc(C)c1O
inactive: T-47D breast 95.6% | MDA-MB-435 melanoma 101% | SW-620 colon 97.4% | MCF7 breast 93.8% | HCT-116 colon 84.5% | HCC-2998 colon 102% | KM12 colon 99.6%

COc1ccc2c(ccc[n+]2C)c1
inactive: T-47D breast 102% | MDA-MB-435 melanoma 110% | SW-620 colon 101% | MCF7 breast 96.1% | HCT-116 colon 99.8% | HCC-2998 colon 104% | KM12 colon 90.6%

CC1(c2ccccc2)CO1 (stereo not drawn)
inactive: T-47D breast 109% | MDA-MB-435 melanoma 113% | SW-620 colon 108% | MCF7 breast 103% | HCT-116 colon 101% | HCC-2998 colon 111% | KM12 colon 108%

CC(C)c1ccc(C(=O)OCCCl)cc1
inactive: T-47D breast 91.1% | MDA-MB-435 melanoma 95.9% | SW-620 colon 106% | MCF7 breast 92.6% | HCT-116 colon 82.4% | HCC-2998 colon 98.9% | KM12 colon 115%
